For assay [1], the target named is Transient receptor potential cation channel subfamily V member 1 (Homo sapiens) (UniProt Q8NER1). The assay can be described thus: HTS Assay for Compounds that Act as Enhancers of the Vanilloid Receptor 1 (AID 488979). Note: 0% is about no effect. Put shortly: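 TRPV1-expressing cells loaded with Fluo-8 calcium dye; compounds added and calcium influx read kinetically for 3 min (agonist phase), then capsaicin at EC20 added and read 2 min more for enhancement. Fluorescence ex 480/em 520 nm.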

Assay [2] has as its target Thyrotropin receptor (Homo sapiens) (UniProt P16473). As to the kind of experiment: qHTS Assay for Antagonists of the Thyroid Stimulating Hormone Receptor (AID 488980). Note: series mostly up to about 58 µM; 0% is about no effect. Put shortly:
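Inhibition of TSH-stimulated cAMP accumulation was quantified by homogeneous time-resolved FRET in TSHR-transfected HEK293 cells. Agonist: TSH, 4 nM final (EC80).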

Assay [3] deals with D(1A) dopamine receptor (Homo sapiens) (UniProt P21728). As to the kind of experiment: HTS Assay for Allosteric Agonists of the Human D1 Dopamine Receptor: Primary Screen for Agonists (AID 488981). Note: 0% is about no effect. The method in brief:
(§1)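 Tetracycline-induced HEK293 T-REx cells force-coupled to calcium signalling were incubated overnight at 30 C and dye-loaded at room temperature. Calcium flux over 180 s after compound addition flagged agonists; a further 180 s read after EC20 dopamine flagged potentiators.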

Assay [4] concerns the target Thyrotropin-releasing hormone receptor (Homo sapiens) (UniProt P34981). The assay can be described thus: qHTS for Small Molecule Agonists and Allosteric Enhancers of Human TRH Receptor: Validation Screen for Agonists (AID 493127;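 active = calcium activation more than 3 SD above the typical response in the agonist read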;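 note: intracellular calcium rise by fluo-8 fluorescence before TRH EC20 addition; 0% is about no effect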). The following applies: TRH receptor agonist cell assay; at 2 µM; stronger effect = higher value. The method in brief:
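Cells 2000/well, 10% FCS, 18 h 33.5C/5% CO2 → fluo-8 Ca dye, RT 30 min–1.5 h → FDSS baseline 10 × 1 s → compound added → 230 cycles (1 s/cycle) agonist mode. TRH controls.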
(Quantitative high-throughput screening tests each substance at several concentrations.)

Assay [5] can be described thus: qHTS for Inhibitors of Cell Surface uPA Generation: Validation Assay (AID 493164). Note: 0% is about no effect. Put shortly: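 RAW 264.7 cells (4000/well) were plated overnight, then exposed for 18 h at 37 C, 5% CO2 to compounds in a 7-point 1:5 titration (2.45 nM–38.3 uM final). Intracellular ATP was read by ATP-Lite luminescence.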
A short description of assay [6]: Validation screen for small molecules that induce DNA re-replication in SW480 colon adenocarcinoma cells (AID 504364). Note: 0% is about no effect. The method in brief:
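250 cells/well; compound pinned in; 48 hr, 37 C, 5% CO2; Hoechst added, 40 min; nuclear fluorescence imaged, 405 ex / 500-530 em; re-replication scored as increase in high-intensity nuclei.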

The target of assay [7] is Peptidyl-prolyl cis-trans isomerase NIMA-interacting 1 (Homo sapiens) (UniProt Q13526). As to the kind of experiment: qHTS Validation Assay to Find Inhibitors of Pin1 (AID 504536; active = well fitted inhibition curve with a large enough effect in the polarisation, with a control signal flat, not every such curve was filed as active; the % refers to the polarisation;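 note: 0% = full Pin1 enzyme wells and -100% = no-enzyme wells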). Put shortly: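 Fluorescence polarization competition: compounds (titration) displace HiFluor-488-labeled Pin1-1b peptide from Pin1 (0.3 uM final) in pH 7.5 HEPES buffer with DTT, 10 min at room temperature; %Activity normalized to no-enzyme wells, curves fitted.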

The target of assay [8] is Phosphoglycerate kinase, glycosomal (Trypanosoma brucei brucei) (UniProt P07378). As to the kind of experiment: qHTS Validation Assay to Find Inhibitors of Phosphoglycerate Kinase (AID 504547).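 Note: control wells lack PGK and mark full inhibition.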 The method in brief: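 Substrate/PGK mix plus compound; reaction started with GAPDH (100nM final) to form 1,3-BPG; 60 min RT; Kinase-Glo Plus 10 min; luminescence. TEA 100mM pH 7.6, MgCl2 5mM, Tween-20 0.01%.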

In assay [9] the target is Ubiquitin carboxyl-terminal hydrolase 1 (Homo sapiens) (UniProt O94782). The assay can be described thus: Inhibitors of USP1/UAF1: Pilot qHTS (AID 504865). Note: nearly all actives have a fitted effect of over 35% in size. Note: potency is the fitted concentration of half-maximal effect. Put shortly:
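Enzyme-free wells gave the negative control, while test wells held 1nM USP1/UAF1 preincubated with compound for 15 min at room temperature. Ub-Rho at 150nM final started the reaction, and fluorescence at 480/540 nm was recorded kinetically.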

Assay [10] can be described thus: qHTS for Inhibitors of ATXN expression: Validation (AID 588378). Note: series mostly up to about 57 µM; % is set by controls: 0 for no effect and ±100 for the full control effect; nearly all actives have a fitted effect of over 75% in size. The method in brief:
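After a 2 h attachment and 24 h compound incubation, HEK293-ATXN2-FFLuc wells are read for fluorescence at 405 nm excitation/525 nm emission as a viability measure, then for Bright-Glo luminescence reflecting ATXN2 expression.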

Assay [11] addresses D(1A) dopamine receptor (Homo sapiens) (UniProt P21728). The assay can be described thus: HTS Assay for Allosteric Agonists of the Human D1 Dopamine Receptor: Primary Screen for Antagonists (AID 488983).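 Note: calcium flux response to an EC80 dopamine challenge measured with no-wash dye; % is set by controls: 0 for no effect and ±100 for the full control effect; nearly all actives have a fitted effect of over 65% in size.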 Put shortly: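 Cells are induced with tetracycline and incubated overnight at 30 C, then loaded with calcium dye for 30 to 90 minutes at room temperature. Compound addition is followed by a 180 s read, then an EC80 dopamine addition and another 180 s read.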

The nature of assay [12]: Validation screen for small molecules that induce genotoxicity in human embryonic kidney (HEK293T) cells expressing luciferase-tagged ELG1 (AID 493106). Note: 0% is about no effect. Put shortly: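 Luminescence from an ELG1-luciferase fusion serves as the read-out, rising when genetic stress elevates ELG1 protein. HEK293T reporter cells (2,000 per well) received 23 nL compound, incubated 16 hr at 37 °C, then ONE-Glo for 30 min at room temperature.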

A short description of assay [13]: Nrf2 qHTS screen for inhibitors: Validation (AID 493153; active = well fitted inhibition curve with a large enough effect in the main read-out, with a control signal flat, not every such curve was filed as active). The following applies: Potency: luciferase luminescence; viability change: measured here: cytotoxicity max response. The method in brief: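 Luminescence from an ARE-firefly luciferase reporter in A549 cells gives Nrf2 inhibition; an earlier CellTiter-Fluor fluorescent read flags cytotoxicity. Cells in 5% FBS OPTI-MEM received compound dilution series for 18-24 h at 37°C.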

For assay [14], the target named is Galactokinase (Homo sapiens) (UniProt P51570). The assay can be described thus: qHTS Validation Assay for Inhibitors of Human Galactokinase (GALK) (AID 493189). Note: 0% is about no effect. The method in brief: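 Enzyme activity is inferred from ATP consumption: human GALK phosphorylates galactose (100 uM) using 35 uM ATP for 1 h at room temperature, and luciferase-based Kinase-Glo Plus reports unconsumed ATP.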

Assay [15] has as its target phosphoglycerate mutase (Leishmania major) (UniProt Q4Q090). As to the kind of experiment: qHTS Validation Assay to Find Inhibitors of Phosphoglycerate Mutase (AID 504548).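 Note: end-point luminescence from Kinase-GloPlus after the PGAM reaction; series mostly up to about 58 µM; % is set by controls: 0 for no effect and ±100 for the full control effect.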 The following applies: Potency: inhibition qHTS. The method in brief: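 L. major PGAM (1.25nM final) was added to substrate buffer and pinned compound, incubated 45 minutes at room temperature, then Kinase-GloPlus added; luminescence read after 10 minutes. Buffer: 100 mM TEA pH 7.6, 5 mM MgCl2, 0.01% Tween-20.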

Assay [16] can be described thus: qHTS for Inhibitors of ATXN expression: Validation of Cytotoxic Assay (AID 588349). Note: % is set by controls: 0 for no effect and ±100 for the full control effect. The method in brief:
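Read-out: ATP-based luminescence (CellTiter Glo) reflecting viability of HEK293 cells after 72 hr incubation at 37 degrees C with a concentration series of each compound.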

The target in assay [17] is D(1A) dopamine receptor (Homo sapiens) (UniProt P21728). As to the kind of experiment: HTS Assay for Allosteric Agonists of the Human D1 Dopamine Receptor: Primary Screen for Potentiators (AID 488982). Note: 0% is about no effect. Put shortly: as §1
The target of assay [18] is ATPase family AAA domain-containing protein 5 (Homo sapiens) (UniProt Q96QE3). As to the kind of experiment: Validation screen for small molecules that inhibit ELG1-dependent DNA repair in human embryonic kidney (HEK293T) cells expressing luciferase-tagged ELG1 (AID 493107).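 Note: cells co-treated with the DNA-damaging agent 5-fluorouridine alongside compound; series mostly up to about 46 µM; % is set by controls: 0 for no effect and ±100 for the full control effect; inhibitors lower the ELG1-luciferase luminescence signal; nearly all actives have a fitted effect of over 70% in size.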 Put shortly: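 Luminescence from ONE-Glo, developed 30 min at room temperature, served as read-out of ELG1-luciferase levels. Beforehand, reporter HEK293T cells received 5-fluorouridine plus test compound for 16 hr at 37 °C.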

Inconclusive results are not listed. Activity calls are given as the source filed them. Unless noted, calls come from the whole dose curve; as a rule, active = well fitted curve in the direction sought with a large enough effect; inconclusive = small, poorly fitted or top-dose-only effect, or another doubt; inactive = no such curve, though single readings can be large; an effect the other way counts as inactive or inconclusive.

Chain of Thyrotropin receptor (Homo sapiens) (P16473 whole entry, looked up): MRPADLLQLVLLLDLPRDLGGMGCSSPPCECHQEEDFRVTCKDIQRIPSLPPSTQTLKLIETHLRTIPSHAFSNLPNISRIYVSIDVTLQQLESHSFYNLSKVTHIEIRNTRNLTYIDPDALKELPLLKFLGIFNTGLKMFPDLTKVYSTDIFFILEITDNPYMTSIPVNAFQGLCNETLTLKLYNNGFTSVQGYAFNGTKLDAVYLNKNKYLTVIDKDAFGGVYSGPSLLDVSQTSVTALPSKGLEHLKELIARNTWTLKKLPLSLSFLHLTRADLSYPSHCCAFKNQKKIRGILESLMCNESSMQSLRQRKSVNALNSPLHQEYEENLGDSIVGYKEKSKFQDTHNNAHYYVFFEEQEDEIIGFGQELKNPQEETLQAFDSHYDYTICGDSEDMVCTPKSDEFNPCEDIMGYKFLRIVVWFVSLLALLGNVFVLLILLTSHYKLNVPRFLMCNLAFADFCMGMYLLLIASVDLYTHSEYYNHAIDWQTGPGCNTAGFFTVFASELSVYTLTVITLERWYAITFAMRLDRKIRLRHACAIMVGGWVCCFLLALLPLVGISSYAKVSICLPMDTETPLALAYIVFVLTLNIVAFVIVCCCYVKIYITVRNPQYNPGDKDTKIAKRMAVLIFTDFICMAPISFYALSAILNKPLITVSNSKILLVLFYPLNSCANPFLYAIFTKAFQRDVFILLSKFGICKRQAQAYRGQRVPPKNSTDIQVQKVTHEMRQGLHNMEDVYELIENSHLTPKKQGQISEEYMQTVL
Chain of D(1A) dopamine receptor (Homo sapiens) (P21728 whole entry, looked up, the tested form may be a part): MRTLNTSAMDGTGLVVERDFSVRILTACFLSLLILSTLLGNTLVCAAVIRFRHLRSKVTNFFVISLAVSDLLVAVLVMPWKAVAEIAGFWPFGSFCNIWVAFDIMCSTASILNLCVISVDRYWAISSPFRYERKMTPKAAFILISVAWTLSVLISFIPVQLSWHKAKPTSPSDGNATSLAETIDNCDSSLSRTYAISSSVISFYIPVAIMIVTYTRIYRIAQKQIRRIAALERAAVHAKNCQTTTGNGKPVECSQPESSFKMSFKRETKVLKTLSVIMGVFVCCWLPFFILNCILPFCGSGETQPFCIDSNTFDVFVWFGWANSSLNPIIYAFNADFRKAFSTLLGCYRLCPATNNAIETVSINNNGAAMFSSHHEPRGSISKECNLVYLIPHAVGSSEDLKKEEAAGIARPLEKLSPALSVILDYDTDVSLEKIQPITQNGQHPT
Chain of Peptidyl-prolyl cis-trans isomerase NIMA-interacting 1 (Homo sapiens) (Q13526 whole entry, looked up): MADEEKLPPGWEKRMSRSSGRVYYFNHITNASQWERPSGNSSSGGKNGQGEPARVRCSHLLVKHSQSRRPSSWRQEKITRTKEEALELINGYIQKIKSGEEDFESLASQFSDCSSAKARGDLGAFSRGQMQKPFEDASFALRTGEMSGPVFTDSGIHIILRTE
Chain of Ubiquitin carboxyl-terminal hydrolase 1 (Homo sapiens) (O94782 whole entry, looked up): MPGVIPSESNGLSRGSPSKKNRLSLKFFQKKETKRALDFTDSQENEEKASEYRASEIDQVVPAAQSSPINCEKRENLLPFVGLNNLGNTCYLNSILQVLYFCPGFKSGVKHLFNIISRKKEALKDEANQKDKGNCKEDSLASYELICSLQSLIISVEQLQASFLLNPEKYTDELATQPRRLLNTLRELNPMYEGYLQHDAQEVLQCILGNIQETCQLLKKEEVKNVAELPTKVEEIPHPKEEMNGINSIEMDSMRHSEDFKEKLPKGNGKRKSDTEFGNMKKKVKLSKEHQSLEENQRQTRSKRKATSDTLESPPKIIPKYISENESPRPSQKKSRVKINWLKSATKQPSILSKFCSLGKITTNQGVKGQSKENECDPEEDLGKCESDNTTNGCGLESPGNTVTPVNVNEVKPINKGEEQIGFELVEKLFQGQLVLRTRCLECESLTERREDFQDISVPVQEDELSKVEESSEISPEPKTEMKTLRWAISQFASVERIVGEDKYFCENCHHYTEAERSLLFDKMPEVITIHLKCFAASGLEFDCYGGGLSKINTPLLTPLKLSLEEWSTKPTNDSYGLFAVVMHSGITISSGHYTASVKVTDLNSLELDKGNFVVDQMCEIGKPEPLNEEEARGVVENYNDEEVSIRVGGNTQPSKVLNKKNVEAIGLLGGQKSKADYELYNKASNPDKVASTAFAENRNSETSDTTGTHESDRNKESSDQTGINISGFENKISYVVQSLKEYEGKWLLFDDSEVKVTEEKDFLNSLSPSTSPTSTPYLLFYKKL
Chain of Transient receptor potential cation channel subfamily V member 1 (Homo sapiens) (Q8NER1 whole entry, looked up): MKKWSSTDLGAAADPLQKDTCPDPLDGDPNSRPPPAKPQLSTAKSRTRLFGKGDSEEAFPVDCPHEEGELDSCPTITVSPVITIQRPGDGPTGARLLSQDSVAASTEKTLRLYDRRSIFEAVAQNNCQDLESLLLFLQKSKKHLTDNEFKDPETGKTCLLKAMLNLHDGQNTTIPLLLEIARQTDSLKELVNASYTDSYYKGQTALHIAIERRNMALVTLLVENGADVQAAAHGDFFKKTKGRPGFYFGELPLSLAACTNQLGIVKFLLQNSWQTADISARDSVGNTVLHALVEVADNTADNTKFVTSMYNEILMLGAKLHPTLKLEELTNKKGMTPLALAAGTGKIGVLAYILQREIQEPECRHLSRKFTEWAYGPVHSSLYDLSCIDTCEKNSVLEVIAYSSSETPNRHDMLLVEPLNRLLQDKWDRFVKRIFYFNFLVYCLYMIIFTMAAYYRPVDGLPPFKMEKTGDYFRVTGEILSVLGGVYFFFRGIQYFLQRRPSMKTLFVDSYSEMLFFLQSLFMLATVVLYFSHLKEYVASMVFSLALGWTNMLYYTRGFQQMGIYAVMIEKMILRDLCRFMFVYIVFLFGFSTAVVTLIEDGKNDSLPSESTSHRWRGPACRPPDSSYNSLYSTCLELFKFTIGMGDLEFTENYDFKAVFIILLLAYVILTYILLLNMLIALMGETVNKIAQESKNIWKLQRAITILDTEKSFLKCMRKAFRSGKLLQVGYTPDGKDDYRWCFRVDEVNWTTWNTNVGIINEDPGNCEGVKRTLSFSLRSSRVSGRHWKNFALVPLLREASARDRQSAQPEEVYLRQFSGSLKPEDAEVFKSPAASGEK
Chain of ATPase family AAA domain-containing protein 5 (Homo sapiens) (Q96QE3 whole entry, looked up, the tested form may be a part): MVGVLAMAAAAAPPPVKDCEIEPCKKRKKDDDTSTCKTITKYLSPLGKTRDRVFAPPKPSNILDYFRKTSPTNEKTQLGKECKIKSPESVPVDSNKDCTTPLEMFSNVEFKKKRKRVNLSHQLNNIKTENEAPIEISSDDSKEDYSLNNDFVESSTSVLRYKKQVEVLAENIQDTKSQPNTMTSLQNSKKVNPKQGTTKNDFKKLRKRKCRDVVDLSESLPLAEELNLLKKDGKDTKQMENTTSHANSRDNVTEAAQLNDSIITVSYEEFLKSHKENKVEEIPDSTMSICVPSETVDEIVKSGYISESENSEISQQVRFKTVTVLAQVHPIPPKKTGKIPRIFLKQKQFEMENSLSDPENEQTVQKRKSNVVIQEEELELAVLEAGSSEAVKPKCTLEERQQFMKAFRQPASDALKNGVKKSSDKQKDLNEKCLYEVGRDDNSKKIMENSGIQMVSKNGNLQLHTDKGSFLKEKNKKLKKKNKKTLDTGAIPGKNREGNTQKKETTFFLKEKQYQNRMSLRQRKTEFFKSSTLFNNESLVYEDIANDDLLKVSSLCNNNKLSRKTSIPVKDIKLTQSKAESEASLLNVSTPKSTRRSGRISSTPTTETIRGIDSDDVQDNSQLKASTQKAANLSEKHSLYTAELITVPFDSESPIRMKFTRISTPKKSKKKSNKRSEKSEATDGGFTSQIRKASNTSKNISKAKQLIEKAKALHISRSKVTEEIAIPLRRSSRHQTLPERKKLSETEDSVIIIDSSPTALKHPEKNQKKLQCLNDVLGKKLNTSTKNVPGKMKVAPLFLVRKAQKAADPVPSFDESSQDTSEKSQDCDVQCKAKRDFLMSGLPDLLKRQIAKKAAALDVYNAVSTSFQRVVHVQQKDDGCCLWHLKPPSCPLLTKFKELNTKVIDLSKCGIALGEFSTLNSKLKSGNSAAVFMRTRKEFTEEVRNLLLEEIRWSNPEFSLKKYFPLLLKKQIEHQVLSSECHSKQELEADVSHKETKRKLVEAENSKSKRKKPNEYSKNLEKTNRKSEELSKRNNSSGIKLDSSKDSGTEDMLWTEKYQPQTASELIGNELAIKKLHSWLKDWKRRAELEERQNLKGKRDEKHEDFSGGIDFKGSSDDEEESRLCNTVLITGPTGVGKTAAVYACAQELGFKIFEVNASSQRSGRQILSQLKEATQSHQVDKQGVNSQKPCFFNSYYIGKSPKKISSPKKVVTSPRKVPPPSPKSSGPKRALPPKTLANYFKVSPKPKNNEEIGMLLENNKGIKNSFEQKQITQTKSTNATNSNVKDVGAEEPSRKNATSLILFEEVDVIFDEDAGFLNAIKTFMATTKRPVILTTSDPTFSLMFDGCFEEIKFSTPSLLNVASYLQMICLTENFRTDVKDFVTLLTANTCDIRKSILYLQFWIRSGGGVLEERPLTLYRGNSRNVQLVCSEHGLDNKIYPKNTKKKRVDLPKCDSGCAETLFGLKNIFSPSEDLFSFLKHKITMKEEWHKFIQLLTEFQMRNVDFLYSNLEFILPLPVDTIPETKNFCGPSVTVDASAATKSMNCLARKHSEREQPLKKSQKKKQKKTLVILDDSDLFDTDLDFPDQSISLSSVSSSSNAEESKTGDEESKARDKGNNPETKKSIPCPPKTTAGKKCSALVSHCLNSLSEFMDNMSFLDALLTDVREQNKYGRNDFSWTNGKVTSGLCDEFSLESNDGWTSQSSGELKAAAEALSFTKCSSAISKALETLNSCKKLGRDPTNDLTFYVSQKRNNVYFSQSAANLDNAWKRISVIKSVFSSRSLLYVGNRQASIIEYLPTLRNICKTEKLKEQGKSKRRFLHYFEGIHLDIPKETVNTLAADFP

Consider `Nc1nc2ccc(Cl)cc2c2nc(-c3ccco3)nn12`, for which the outcome in assay [1], in assay [2] and in [5] was inactive. Further, the Potency result in [3], in [6], in assay [7], in assay [8], in assay [9] and in [10] was “inactive” each time. For the same compound, in assay [4], the activation is 0.25% (inactive).
For the compound `CCCCCCC/C=C\CCCCCCCCC(=O)O`, the outcome in assay [1], in assay [2] and in assay [5] was inactive. In addition, the Potency result in assay [3], in [11], in assay [12], in assay [13], in [14] and in assay [6] was “inactive” each time. Further, the Potency result in assay [8], in [15], in assay [16] and in assay [10] was “inactive” each time. For the same compound, the activation in assay [4] was 1.5% (inactive). In addition, the viability change in assay [13] is 3.91%. Moreover, in [9], the Potency is 39.8 µM (active).
As for `NC(N)=NC(N)=Nc1ccccc1`, the outcome in [1], in assay [2] and in assay [5] was inactive. Besides, the Potency entry in [17], in [11], in assay [12], in assay [18], in assay [13] and in [14] was “inactive” throughout. The Potency entry in assay [6], in [7], in assay [8], in assay [15], in assay [9] and in assay [16] was “inactive” each time. In addition, the Potency entry in [10] was “inactive”. Moreover, the activation in assay [4] was 0.75% (inactive). Moreover, the viability change in [13] is -4.42%.
`CC(=O)NCCc1c[nH]c2ccc(O)cc12`: the result in assay [1] and in assay [2] was inactive. Besides, the Potency result in [17], in [11], in [12], in assay [18], in assay [13] and in assay [6] was “inactive” each time. In addition, the Potency entry in [7], in assay [8], in assay [15], in [9], in assay [16] and in [10] was “inactive” in each case. The activation in [4] is 1.31% (inactive). Besides, the viability change in assay [13] is -0.372%.
Turning to `S=C(S)N1CCCC1`, the result in assay [1], in assay [2] and in assay [5] was inactive. Moreover, the Potency result in [17], in [11], in [18], in assay [13], in assay [14] and in assay [6] was “inactive” each time. The Potency entry in [7], in [8], in assay [15], in assay [9], in assay [16] and in assay [10] was “inactive” throughout. Also, the activation in [4] was -0.188% (inactive). Further, in [13], the viability change is -3.57%.
Take `CCCCCCCCCC[Si](C)(C)CCC(=O)NC(Cc1ccc(C)cc1)c1ccccc1` (configuration not stated): the result in [1], in [2] and in [5] was inactive. Also, the Potency entry in assay [17], in assay [11], in assay [12], in assay [18], in [13] and in assay [14] was “inactive” in each case. For the same compound, the Potency entry in [6], in assay [7], in assay [8], in assay [9] and in [10] was “inactive” each time. In [4], the activation is 0.812% (inactive). Further, the viability change in assay [13] was -1.11%.
Consider `CC1CCN=C(N)S1` (configuration not stated), for which the outcome in [1], in [2] and in assay [5] was inactive. Further, the Potency entry in assay [3], in assay [11], in [18], in assay [13], in assay [14] and in [6] was “inactive” throughout. Besides, the Potency result in assay [7], in [8], in assay [15], in [9], in [16] and in [10] was “inactive” throughout. For the same compound, in [4], the activation is -2.88% (inactive). Moreover, the viability change in assay [13] was 9.66%.
With `C#CC(N)CCC(=O)O` (configuration not stated), the outcome in [1], in [2] and in assay [5] was inactive. For the same compound, the Potency result in assay [17], in assay [11], in [12], in [18], in assay [13] and in [14] was “inactive” in each case. The Potency result in [7], in assay [8], in [15], in assay [9], in [16] and in assay [10] was “inactive” throughout. Also, in assay [4], the activation was 0.625% (inactive). The viability change in [13] amounted to 2.08%.
